Results reported in PubChem BioAssay (NCATS).
Inconclusive results are not listed. Entries that show only a call come without a potency. Values without a mark were called inactive. Activity calls are given as the source filed them. Unless noted, calls come from the whole dose curve; as a rule, active = well fitted curve in the direction sought with a large enough effect; inconclusive = small, poorly fitted or top-dose-only effect, or another doubt; inactive = no such curve, though single readings can be large; an effect the other way counts as inactive or inconclusive.

Experiments:
[1] = system: Zika virus NS2B-NS3 protease (unlinked complex); assay: Primary screen GU Rhodamine qHTS for Zika virus inhibitors: Unlinked NS2B-NS3 protease assay (AID 1347159); note: nearly all actives have a fitted effect of over 60% in size; note: potency is the fitted concentration of half-maximal effect
How it was run: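 A qHTS format was used, with compound concentrations ranging up to 114 microM. Each compound was preincubated with 25 nM NS2B-NS3 protease, and the substrate was then added at 1.5 microM. Curves were fitted with a 4-parameter Hill model.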

[2] = system: NIH3T3; assay: Cytotoxic Profiling of Annotated Libraries Using Quantitative High-Throughput Screening (AID 1296008); settings: Five cell lines viability, CellTiter-Glo ATP luminescence, 48-72 h; max response: stronger effect = lower value; note: nearly all actives have a fitted effect of over 60% in size; note: potency is the fitted concentration of half-maximal effect
How it was run: (§1)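 Cytotoxicity was measured as CellTiter-Glo ATP luminescence, read after 10 min at room temperature. Compound treatment of the cells lasted 48 or 72 hr at 37 degrees Celsius in a qHTS format.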

[3] = system: HACAT; assay: qHTS assay to identify novel small-molecules to repurpose for Merkel cell carcinoma treatment (AID 1296009); settings: MCC and control cell lines, CellTiter-Glo viability, 72 h; at 44.8 µM (top of the series) unless noted; note: nearly all actives have a fitted effect of over 60% in size
How it was run: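 After compound transfer in DMSO, plates were kept 72 hr at 37 degree celsius. Luminescent ATP signal from CellTiter-Glo served as viability measure, normalized against DMSO and no-cell controls.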

[4] = system: C33A; assay: Primary qHTS to identify gynecologic anti-cancer compounds using libraries of approved drugs and bioactive compounds (AID 1345084); settings: Gynecologic cancer cell panel viability, ATPlite luminescence, 48 h; series mostly up to 57.5 µM; note: nearly all actives have a fitted effect of over 55% in size; note: potency is the fitted concentration of half-maximal effect
How it was run: (§2)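 48 h compound exposure at 37 C, 5% CO2; five-point qHTS. ATPlite luminescence readout of cell ATP.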

[5] = system: CAOV3; assay: as above; settings: Gynecologic cancer cell panel viability, ATPlite luminescence, 48 h; series mostly up to 57.5 µM
How it was run: as §2

[6] = system: Es-2; assay: as above; settings: Gynecologic cancer cell panel viability, ATPlite luminescence, 48 h; series mostly up to 57.5 µM
How it was run: as §2

[7] = system: Hek293T; assay: as above; settings: Gynecologic cancer cell panel viability, ATPlite luminescence, 48 h, control line for the selectivity index; series mostly up to 57.5 µM
How it was run: as §2

[8] = system: PA-1; assay: as above; settings: Gynecologic cancer cell panel viability, ATPlite luminescence, 48 h; series mostly up to 57.5 µM
How it was run: as §2

[9] = system: SKOV3; assay: as above; settings: Gynecologic cancer cell panel viability, ATPlite luminescence, 48 h; series mostly up to 57.5 µM
How it was run: as §2

[10] = system: Tov112D; assay: as above; settings: Gynecologic cancer cell panel viability, ATPlite luminescence, 48 h; series mostly up to 57.5 µM
How it was run: as §2

[11] = Primary qHTS for inhibitors of nuclear receptor binding SET domain protein 2 (NSD2) in an RCH-ACV wild type WT cells (2C) (AID 1645877); note: nearly all actives have a fitted effect of over 70% in size; note: potency is the fitted concentration of half-maximal effect
[12] = system: HEK293; assay: Cytotoxic Profiling of Annotated Libraries Using Quantitative High-Throughput Screening (AID 1296008); settings: Five cell lines viability, CellTiter-Glo ATP luminescence, 48-72 h; max response: stronger effect = lower value; note: nearly all actives have a fitted effect of over 60% in size; note: potency is the fitted concentration of half-maximal effect
How it was run: as §1

[13] = system: HeLa; assay: Primary qHTS to identify gynecologic anti-cancer compounds using libraries of approved drugs and bioactive compounds (AID 1345084); settings: Gynecologic cancer cell panel viability, ATPlite luminescence, 48 h; series mostly up to 57.5 µM; note: nearly all actives have a fitted effect of over 55% in size; note: potency is the fitted concentration of half-maximal effect
How it was run: as §2

[14] = target: Cytochrome P450 2D6 (Homo sapiens) (UniProt P10635); assay: Cytochrome P450 family 2 subfamily D member 6 (CYP2D6) small molecule antagonists: luciferase biochemical (cell-free) qHTS assay (AID 1645840; active = well fitted curve in the direction sought with a large enough effect in the repeat runs; an effect the other way counts as inactive or inconclusive; note: nearly all actives have a fitted effect of over 55% in size; note: potency is the fitted concentration of half-maximal effect)
How it was run: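 P450-Glo luminescent screen: recombinant CYP2D6 enzyme–proluciferin substrate mix preincubated with compound 10 min at room temperature, then NADPH regeneration added for 1 h at room temperature. Detection reagent added for 20 min; luciferin light read as relative luminescence units.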

[15] = target: Cytochrome P450 2C9 (Homo sapiens) (UniProt P11712); assay: Cytochrome P450 family 2 subfamily C member 9 (CYP2C9) small molecule antagonists: luciferase biochemical (cell-free) qHTS assay (AID 1645842; active = well fitted curve in the direction sought with a large enough effect in the repeat runs; an effect the other way counts as inactive or inconclusive; note: nearly all actives have a fitted effect of over 55% in size; note: potency is the fitted concentration of half-maximal effect)
How it was run: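 Luminescence, after 20 min with luciferin detection reagent, reflected CYP2C9 turnover during a 1 h NADPH-driven reaction at 37C. Enzyme-substrate mix contained 0.4% bovine serum albumin and was preincubated with compound 10 min at room temperature.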

[16] = Cytotoxicity counterscreen for inhibitors of SARS-CoV-2 cell entry (AID 1645845; calls by dose curve; note: nearly all actives have a fitted effect of over 50% in size)
How it was run: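 48 h compound treatment (after 1 h preincubation), HEK293-ACE2 cells, 37 C/5% CO2; ATP luminescence endpoint; normalized to cell wells and media blanks.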

Chain of Cytochrome P450 2D6 (Homo sapiens) (P10635 whole entry, looked up): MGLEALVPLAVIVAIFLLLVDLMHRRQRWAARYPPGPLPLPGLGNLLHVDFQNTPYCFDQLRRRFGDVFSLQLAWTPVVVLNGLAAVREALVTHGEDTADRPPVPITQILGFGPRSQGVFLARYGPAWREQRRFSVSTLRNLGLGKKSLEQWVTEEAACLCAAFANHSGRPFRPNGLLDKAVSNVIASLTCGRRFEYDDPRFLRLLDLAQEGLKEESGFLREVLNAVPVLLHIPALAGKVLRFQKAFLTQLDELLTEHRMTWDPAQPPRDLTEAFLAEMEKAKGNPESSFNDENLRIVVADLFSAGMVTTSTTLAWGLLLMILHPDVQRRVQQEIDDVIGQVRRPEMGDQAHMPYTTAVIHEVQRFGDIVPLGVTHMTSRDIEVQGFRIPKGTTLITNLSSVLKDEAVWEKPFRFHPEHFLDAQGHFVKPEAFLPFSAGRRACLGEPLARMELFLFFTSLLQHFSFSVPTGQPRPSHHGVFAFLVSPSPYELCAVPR
Chain of Cytochrome P450 2C9 (Homo sapiens) (P11712 whole entry, looked up): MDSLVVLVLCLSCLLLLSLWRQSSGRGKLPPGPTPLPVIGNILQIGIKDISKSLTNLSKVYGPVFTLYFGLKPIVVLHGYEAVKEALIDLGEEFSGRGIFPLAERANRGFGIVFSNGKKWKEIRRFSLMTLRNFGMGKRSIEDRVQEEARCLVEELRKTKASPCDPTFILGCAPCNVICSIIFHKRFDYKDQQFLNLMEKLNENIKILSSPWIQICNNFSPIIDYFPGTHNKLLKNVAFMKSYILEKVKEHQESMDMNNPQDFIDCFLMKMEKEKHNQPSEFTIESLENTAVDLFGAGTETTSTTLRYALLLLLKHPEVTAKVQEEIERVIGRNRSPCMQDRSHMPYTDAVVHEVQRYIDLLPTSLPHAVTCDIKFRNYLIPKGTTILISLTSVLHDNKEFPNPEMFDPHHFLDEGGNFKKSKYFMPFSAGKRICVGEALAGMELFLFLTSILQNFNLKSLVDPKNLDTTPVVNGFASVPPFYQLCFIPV

| Compound | Potency [1] | max response [2] [%] | outcome [3] | Potency [4] | Potency [5] | Potency [6] | Potency [7] | Potency [8] | Potency [9] | Potency [10] | Potency [11] | Potency [12] | Potency [2] | Potency [13] | Potency [14] | Potency [15] | outcome [2] | Potency [16] |
| --- | --- | --- | --- | --- | --- | --- | --- | --- | --- | --- | --- | --- | --- | --- | --- | --- | --- | --- |
| CC1CCCCCC(=O)c2c(O)cc(O)cc2CC(=O)O1 (configuration not stated) | inactive | 2.84 | inactive | inactive | inactive | inactive | inactive | inactive | inactive | inactive |  |  |  |  |  |  |  |  |
| C=C(CO)[C@@]12O[C@@H]1[C@@]1(C)C(=CC2=O)CC[C@@H](O)[C@@H]1C |  |  | inactive |  |  |  |  |  |  |  | 12.9 µM (active) | 23.1 µM (active) | 7.31 µM (active) | inactive |  |  |  |  |
| CCCCn1cc(C(=O)c2cccc3ccccc23)c2ccccc21 | inactive | 3.07 | inactive | inactive | inactive | inactive |  | inactive | inactive | inactive | inactive |  |  |  | inactive | inactive |  |  |
| CCC1(O)CCC2C3CCC4=CC(=O)CCC4C3CCC21CC (configuration not stated) |  | 1.71 | inactive | inactive | inactive | inactive | inactive | inactive | inactive | inactive |  |  |  |  |  |  |  |  |
| Cc1ccc(-n2nccn2)c(C(=O)N2CCN(c3nc4cc(Cl)ccc4o3)CCC2C)c1 (configuration not stated) | inactive |  | inactive | inactive | inactive | inactive | inactive |  |  | inactive |  |  |  | inactive | 16.9 µM (active) | 1.34 µM (active) | inactive |  |
| CC(C)C(=O)O[C@H]1[C@@H]2[C@H](C)C(=O)O[C@@H]2C[C@@H](C)[C@@H]2C=CC(=O)[C@]21C |  |  |  |  | inactive |  | 7.94 µM (active) |  |  |  | 2.84 µM (active) | 9.04 µM (active) |  |  |  |  |  |  |
| COc1ccc(C(C)(C)C)cc1CN[C@H]1C2CCN(CC2)[C@H]1C(c1ccccc1)c1ccccc1 | inactive | -16.4 |  |  | inactive |  | inactive | inactive | inactive | inactive |  | 10.3 µM (active) |  | inactive | 2.68 µM (active) | 26.8 µM (active) |  | inactive |
| COC[C@]12CN(C)C3C4[C@H](OC)[C@H]1C3(C(OC)C[C@H]2O)[C@H]1C[C@@]2(O)[C@H](OC(=O)c3ccccc3)[C@@H]1[C@]4(O)[C@@H](O)[C@@H]2OC (some centres not stated) | inactive |  |  |  | inactive |  |  |  |  |  | inactive |  |  |  |  |  |  |  |
| OC(CNc1ccccc1)Cn1c2ccc(Br)cc2c2cc(Br)ccc21 (configuration not stated) |  |  |  | inactive | inactive | inactive | inactive | inactive | inactive | inactive |  |  |  | inactive | 16.9 µM (active) | 5.35 µM (active) |  |  |
| CCCCCn1cc(C(=O)Cc2ccccc2OC)c2ccccc21 |  | -7.87 |  | inactive |  | inactive | inactive | inactive | inactive | inactive |  |  |  | inactive | inactive | 1.9 µM (active) |  |  |
| CC(C)=CCC[C@]1(C)C=Cc2c(O)c3c(c(CC=C(C)C)c2O1)O[C@]12C(=C[C@@H]4CC1C(C)(C)O[C@@]2(C/C=C(/C)C(=O)O)C4=O)C3=O | 2.82 µM (active) |  |  | 5.62 µM (active) | 3.16 µM (active) | 3.16 µM (active) | 5.62 µM (active) | 4.47 µM (active) |  | 5.01 µM (active) | 0.365 µM (active) | 0.731 µM (active) | 1.16 µM (active) | 5.01 µM (active) |  |  |  |  |
| CC(=O)O[C@H]1C(=O)[C@]2(C)C(O)C[C@H]3OC[C@@]3(OC(C)=O)[C@H]2[C@H](OC(=O)c2ccccc2)[C@]2(O)C[C@H](O)C(C)=C1C2(C)C (some centres not stated) | inactive | -3.65 |  | inactive | inactive | inactive | inactive | inactive | inactive | inactive | 5.41 µM (active) |  |  | inactive |  |  |  |  |
| CC(=O)OC[C@]12C[C@H](OC(C)=O)C(C)=C[C@H]1O[C@@H]1[C@H](O)[C@@H](O)[C@@]2(C)[C@]12CO2 | inactive |  |  |  | 1 µM (active) | 1.26 µM (active) | 0.398 µM (active) |  |  | 2.24 µM (active) | 0.0898 µM (active) |  | 1.01 µM (active) |  |  |  |  |  |
| CCCCCn1cc(C(=O)C2C(C)(C)C2(C)C)c2ccccc21 |  | -0.489 | inactive | inactive | inactive | inactive | inactive | inactive |  | inactive | inactive |  |  | inactive | inactive | 10.7 µM (active) |  |  |
